Screening results (PubChem BioAssay)
The list is not random: actives were taken first. Their share in the collection is about 2.3%.
JMJD2E inh – JMJD2E (human) inhibition; B2RXH2; JMJD2E catalytic domain, FDH-coupled NADH fluorescence (FDH is formaldehyde dehydrogenase); Potency, µM (highest dose often 57.1 µM), for inactives: at the top dose activity change, negative = inhibition, hits mostly inhibitors; 1.6% of 230,000 active; AID 2147; active means well fitted inhibition curve with a large enough effect, not every such curve was filed as active; inconclusive means small, poorly fitted or top-dose-only effect, or another doubt; inactive means no such curve, though single readings can be large or run the other way;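 further: potency means the concentration at half of the fitted maximal effect; 0% = wells with enzyme and -100% = buffer wells without enzyme; nearly all actives have a fitted effect of over 50% in size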
Target sequence (B2RXH2 1-337 limits assumed): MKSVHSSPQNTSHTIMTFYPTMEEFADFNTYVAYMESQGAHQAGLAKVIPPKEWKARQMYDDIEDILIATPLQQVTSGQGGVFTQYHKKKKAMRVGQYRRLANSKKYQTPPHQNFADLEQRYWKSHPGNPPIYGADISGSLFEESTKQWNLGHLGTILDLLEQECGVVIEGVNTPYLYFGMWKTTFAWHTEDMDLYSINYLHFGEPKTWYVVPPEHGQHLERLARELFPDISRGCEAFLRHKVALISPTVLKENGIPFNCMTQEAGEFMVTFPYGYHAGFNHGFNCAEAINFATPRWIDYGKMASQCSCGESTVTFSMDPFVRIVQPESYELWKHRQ
Coupling enz – inhibits coupling enzyme system, counter-screen for aldolase hits | coupling enzyme system counterscreen, AmpLite Red fluorescence | AID 2472 | activity change, negative = inhibition, % at 58.2 µM, hits read low | 0.67% of 290,000 active; in the data active means activity change below about -30%; further: on the % scale 0 is the no-effect control and ±100 the full control effect
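Compounds tested against the coupling enzymes alone at 57.5 uM final; readout was AmpLite Red fluorescence (525/598 nm) after 20 min at RT.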
GoLoco inh red – RGS12 GoLoco-Gai1 interaction inhibition; P63096; Potency, µM (titrated, usually from 61.6 µM), for inactives: top-dose activity, negative = inhibition, actives largely listed as inhibitors; AID 880; Gai1:RGS12 GoLoco peptide FP, rhodamine, 10 min; 0.44% of 230,000 active; active means well fitted inhibition curve with a large enough effect, not every such curve was filed as active; inactive means no such curve, though single readings can be large or run the other way; further: potency means the concentration at half of the fitted maximal effect; on the % scale 0 is the no-effect control and ±100 the full control effect; nearly all actives have a fitted effect of over 30% in size
HttQ103 aggreg – reduces HttQ103-GFP aggregates in PC12 cells; PC12 HttQ103-GFP aggregates, Acumen cytometry, 40 h; Potency, µM (series often up to 46.1 µM), without a hit: at the top dose activity change, negative = inhibition, usual class: inhibitors; 1.1% of 220,000 active; further: potency means the concentration at half of the fitted maximal effect; on the % scale 0 is the no-effect control and ±100 the full control effect; nearly all actives have a fitted effect of over 60% in size
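PC12 cells stably carrying ecdysone-inducible HTT exon 1 Q103–GFP were induced with tebufenozide (100 nM final) and treated with library compounds in titration. GFP aggregates in lysates were counted by laser scanning cytometry.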
VDR inhibitor – blocks the human vitamin D receptor. P11473. VDR-SRC2-3 peptide fluorescence polarization, 2 h. Potency, µM, for the others: max response, negative = inhibition, most hits filed as inhibitors. 0.93% of 400,000 active. AID 504847; further: potency means the concentration at half of the fitted maximal effect; on the % scale 0 is the no-effect control and ±100 the full control effect
Target sequence (P11473 whole entry, looked up): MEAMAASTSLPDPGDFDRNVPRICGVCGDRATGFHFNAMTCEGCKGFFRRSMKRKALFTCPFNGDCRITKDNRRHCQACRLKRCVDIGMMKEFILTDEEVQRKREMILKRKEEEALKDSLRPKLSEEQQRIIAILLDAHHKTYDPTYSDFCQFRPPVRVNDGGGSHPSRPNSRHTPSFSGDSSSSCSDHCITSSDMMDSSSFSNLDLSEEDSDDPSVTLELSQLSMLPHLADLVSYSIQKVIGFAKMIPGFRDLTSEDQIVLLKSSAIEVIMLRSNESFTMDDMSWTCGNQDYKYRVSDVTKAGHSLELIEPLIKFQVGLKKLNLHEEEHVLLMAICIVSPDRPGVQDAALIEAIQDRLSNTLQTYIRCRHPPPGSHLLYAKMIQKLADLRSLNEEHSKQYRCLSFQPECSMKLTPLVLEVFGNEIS
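Fluorescence polarization assay of small-molecule disruption of VDR binding to coregulator peptide SRC2-3. Compounds and controls pin-transferred, then read after 2 h incubation at ambient room temperature.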
HTT cytoprotect – protects HTT-Q103 PC12 cells, measured by ATP; PC12 HTT-Q103 induced, cytoprotection, ATP luminescence, 40 h; Potency, µM (top dose mostly 56.4 µM), for the others: cytoprotection (ATP increase), most hits filed as activators; 0.14% of 230,000 active; AID 1471; further: potency means the concentration at half of the fitted maximal effect; % of control where 0% means no effect; nearly all actives have a fitted effect of over 45% in size
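Stable PC12 Q103-GFP cells in serum-supplemented, phenol red-free DMEM; induction by tebufenozide at 100 nM final; compound dose series; cell viability quantified luminescently from ATP.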
Starred values were filed as active, the others as inactive; ? = inconclusive; / = no result given; ! = not active in a repeat; [ ] = dose if it differs, or a comment. Unless noted, the call rests on the fitted dose curve; in most records, active means well fitted curve in the direction sought with a large enough effect; inconclusive means small, poorly fitted or top-dose-only effect, or another doubt; inactive means no such curve, though single readings can be large; an effect the other way counts as inactive or inconclusive.

SMILES	JMJD2E inh	Coupling enz	GoLoco inh red	HttQ103 aggreg	VDR inhibitor	HTT cytoprotect
O=C(O)c1cc[c]([Hg][S]c2ncnc3nc[nH]c23)cc1	/	/	0.63µM*	/	/	-76%[10 µM]
CC(CN)CC(=O)O (stereo not drawn)	/	/	1%	/	2%	-30%
N[C@@H](Cn1ccc(=O)[nH]c1=O)C(=O)O	/	/	/	/	-2%	/
Cc1ccc(CN2CCN(Cc3ccccc3F)CC2)cc1	13µM*	0	0%	23%	11%	-46%
CCN1C[C@]2(C)CC[C@H](OC)[C@@]34[C@H]1C1(OCO[C@@]15C[C@H](OC)C1C[C@]3(O)C5[C@H]1OC)[C@@H](O)[C@H]24	8%	2	2%	/	6%	-1%
CCCCC1(CCC)C(=O)NC(=S)NC1=O	/	/	/	/	-1%	/
C[N+](C)(C)CCCl	/	2	/	/	-5%	/
COc1ccc(CN2CCN(C(=O)COc3ccccc3)CC2)c(OC)c1	/	/	/	/	-18%	/
COc1cc(CC(=O)OCC2=C[C@H]3[C@@H]4C(C)(C)[C@]4(OC(C)=O)[C@H](OC(=O)Cc4ccccc4)[C@@H](C)[C@]3(O)[C@@H]3C=C(C)C(=O)[C@@]3(O)C2)ccc1O	/	-5	3%	/	-10%	/
CC(C)c1ccc(-n2c(O)c(/C=N/NC(=O)c3ccncc3)c(=O)[nH]c2=O)cc1	?	12	6%	13%	-18%	19%[10 µM]
c1ccc(SSc2ccccc2)cc1	-14%	5	8%	12%	32µM*	/
ClP(Cl)(Cl)(Cl)Cl	/	/	-13%	/	/	?
Brc1ccccc1	4%	3	11%	-5%[9.22 µM]	-12%	-95%
CCc1c(C)nc(N)nc1N1N=C1SC(C(C)=O)C(C)=O	?	-1	1%	-16%	22µM*	-40%
COC(=O)[C@@H]1C[C@@]2(O)[C@@H](O)[C@@H](O)[C@@H](O)C[C@H]2N1Cc1cccnc1	-4%	0	5%	/	/	-7%
O=C(Oc1ccccc1)N1CCC[C@@]2(CCN(Cc3nccs3)C2)C1	/	0	7%	/	-14%	2%
N[C@@H](Cc1c[nH]c2cc([N+](=O)[O-])ccc12)C(=O)O	/	/	-12%[14.2 µM]	/	/	10%[10 µM]
COCCNC(=O)c1c(NC(=O)c2ccco2)n(Cc2ccccc2)c2nc3ccccc3nc12	?	-33*	10%	8%	-16%	-1%
O=c1c2ccccc2nc(CSc2ncnc3nc[nH]c23)n1-c1ccccc1Cl	-1%	0	19%	0%	?	2%[1.9 µM]
CC(C)c1nccn1Cc1ccc(Cl)cc1Cl	/	/	-8%[14.2 µM]	/	/	-2%[10 µM]
CCCCC/C=C\C/C=C\C/C=C\CCCCC(=O)NCCc1ccc(O)c(O)c1	3%	3	7%	/	6%	-22%
O=C1C(I)=CC(=C(c2cc(I)c(O)c(I)c2)c2ccccc2C(=O)O)C=C1I	/	/	/	23%	35µM*	10%
CC1C(=O)OC2C1CC[C@@]1(C)C=CC(=O)[C@@]3(C)O[C@@]213 (stereo partly drawn)	4%	4	7%	/	18%	35µM*
CC(C)(C)C(=O)CP(=O)(O)O	/	/	0%[14.2 µM]	/	/	4%[10 µM]
CC(C)C1C(=O)N2CCC[C@H]2[C@]2(O)O[C@](NC(=O)[C@@H]3C=C4c5cccc6[nH]cc(c56)C[C@H]4N(C)C3)(C(C)C)C(=O)N12 (stereo partly drawn)	/	/	139%	/	45µM*	-29%
SMILES	JMJD2E inh	Coupling enz	GoLoco inh red	HttQ103 aggreg	VDR inhibitor	HTT cytoprotect
O=C1NC(=O)C(=Cc2ccc(-c3ccccc3[N+](=O)[O-])o2)C(=O)N1	20µM*	1	7%	-14%[9.22 µM]	40µM*	-4%[10 µM]
NC(N)=Nc1ccc2[nH]c3c(c2c1)C[C@]1(O)[C@@H]2Cc4ccc(O)c5c4[C@]1(CCN2CC1CC1)[C@H]3O5	/	/	/	/	/	7%[1.9 µM]
CC[C@]1(O)CC(O[C@@H]2CC(N(C)C)C(O)C(C)O2)c2c(cc3c(c2O)C(=O)c2c(O)cccc2C3=O)C1C(=O)OC (stereo partly drawn)	-21%	-25	1%	/	32µM*	-249%
C=CCN1C[C@@H](C)N([C@H](c2ccc(C(=O)N(CC)CC)cc2)c2cccc(OC)c2)C[C@H]1C	/	/	/	/	/	5%[1.9 µM]
Oc1cc[c]([Hg][Cl])cc1	/	/	/	2.5µM*	4µM*	-99%
O=C1NC(=O)C(=O)C(=O)N1	?	-60*	-8%	/	3.2µM*	/
CC1=Nc2ccccc2/C1=C/c1c(O)n(C)c(=O)[nH]c1=O	/	0	/	/	-14%	/
O=C(COc1ccccc1)N1CCN(Cc2c[nH]c3ccccc23)CC1	-6%	3	-2%	16µM*	-6%	-19%
CCC(C)NC(=O)c1c(N)n(CCCOC)c2nc3ccccc3nc12 (stereo not drawn)	?	-34*	4%	-18%	-25%	-15%
COc1ccccc1CN1CCN(Cc2ccc(Cl)cc2)CC1	20µM*	-1	-2%	11%	1%	-3%[10 µM]
c1cncc(CNC2CCCC2)c1	22µM*	1	17%	-4%[9.22 µM]	6%	6%[10 µM]
O=C1NC(=O)C2(CCCC2)C(=O)N1	/	/	/	/	-2%	/
CC(=O)O[C@@H]1C[C@@]2(C)C(c3ccoc3)C[C@H]3O[C@]32[C@]2(C)C(=O)C(O)=C3C(C)(C)C(=O)C=C[C@]3(C)C12 (stereo partly drawn)	-1%	1	-28%	/	14µM*	/
COc1ccc(OCC(=O)N2CCN(Cc3c[nH]c4ccccc34)CC2)cc1	-30%	1	2%	11µM*	-11%	-71%[10 µM]
Cc1ccc(-n2c(O)c(/C=C3/C(c4ccccc4)=Nc4ccccc43)c(=O)[nH]c2=O)cc1	4%	3	/	11µM*	-24%	-53%[10 µM]
COC[C@H]1OC(=O)c2coc3c2[C@@]1(C)C1=C(C3=O)C2CCC(=O)[C@@]2(C)C[C@H]1OC(C)=O (stereo partly drawn)	-2%	-20	-7%	/	45µM*!	-150%
N[C@H](CCl)C(=O)O	/	/	/	/	/	-2%[1.9 µM]
CNNC	?	-18	28%	/	?	/
CC(C)CN1CC[C@@]2(CCCN(C(=O)Oc3ccccc3)C2)C1	/	2	5%	/	?	?
O=C(Cc1ccccc1)N1CCN(Cc2c[nH]c3ccccc23)CC1	-17%	-1	-14%	13µM*	10%	-73%[10 µM]
C(=NC1CCCCC1)=NC1CCCCC1	/	/	8%	/	/	27%
CC(=O)N1CCCSC1=Nc1ccccc1	-3%	4	6%	-12%	-29%	-1%[10 µM]
Cc1cccc(C2=NCC(=O)N(CC(=O)NCc3ccco3)c3sc4c(c32)CCCC4)c1	-2%	-9	36%	11µM*	-15%	-4%
